Sm TGR block – qHTS Assay for the Inhibitors of Schistosoma Mansoni Peroxiredoxins. Schistosoma mansoni thioredoxin glutathione reductase (TGR), Q962Y6. purified TGR, DTNB reduction, TNB absorbance 405 nm. Potency, µM (top dose mostly 114 µM), inactives show top-dose activity change, negative = inhibition, actives largely listed as inhibitors. 360,000 compounds, 3% hits. AID 485364, 2010; also: potency is read from the fitted curve at half-maximal effect; nearly all actives have a fitted effect of over 60% in size
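First, TGR (20 nM dispensed) and NADPH were mixed with compound. Second, a 15 min room-temperature incubation followed. Third, further NADPH and then DTNB were added to start the reaction. Finally, TNB absorbance was monitored kinetically.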
HCMV antiviral – qHTS Assay for inhibitors of the human cytomegalovirus (HCMV); HFF cells, HCMV-luciferase reporter, 72 h; stronger effect = lower value; activity change, negative = inhibition, % at 57.5 µM; 410,000 compounds, 4.5% hits; in the data active = activity change below about -60%; inconclusive = no clear call, values can overlap the other calls; inactive = above about -39%
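Two compound doses tested in HFFs infected with HCMV-luciferase, MOI 1 PFU/cell, 72 h at 37C. Lysate luminescence read with OneGlo; data normalized against buffer-only and 10uM Salinomycin inhibitor controls.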
Pf growth 96h – Primary qHTS for delayed death inhibitors of the malarial parasite plastid, 96 hour incubation; AID 504834, 2011; 320,000 compounds, 6.9% hits; P. falciparum luciferase reporter growth, 96 h; Potency, µM (series often up to 28.7 µM), without a hit: top-dose activity change, negative = inhibition, actives largely listed as inhibitors; also: potency is read from the fitted curve at half-maximal effect
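96 h incubation, 37 C, 5% CO2, of luciferase-reporter P. falciparum-infected RBCs (2% hematocrit, 0.05% parasitemia final) with test compounds; endpoint luminescence.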
Pf growth 48h – Primary qHTS for delayed death inhibitors of the malarial parasite plastid, 48 hour incubation. P. falciparum luciferase growth in erythrocytes, 48 h. Potency, µM (doses to about 28.7 µM), without a hit: top-dose activity change, negative = inhibition, hits mostly inhibitors. 310,000 compounds, 5.9% hits; also: potency is read from the fitted curve at half-maximal effect
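A one-generation exposure of luciferase-tagged malaria parasites in RPMI 1640/Albumax erythrocyte culture, 37 C and 5% CO2. Inhibition is inferred from decreased luminescence after adding detection reagent.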
Giardia FBPA inh – qHTS Assay for Inhibitors of Fructose-1,6-bisphosphate Aldolase from Giardia Lamblia. purified Giardia FBPA. A8B2U2. Potency, µM (doses to about 59.6 µM), for inactives: at the top dose activity, negative = inhibition, usual class: inhibitors. 290,000 compounds, 0.71% hits; also: potency is read from the fitted curve at half-maximal effect; nearly all actives have a fitted effect of over 55% in size
Target sequence (A8B2U2 whole entry, looked up): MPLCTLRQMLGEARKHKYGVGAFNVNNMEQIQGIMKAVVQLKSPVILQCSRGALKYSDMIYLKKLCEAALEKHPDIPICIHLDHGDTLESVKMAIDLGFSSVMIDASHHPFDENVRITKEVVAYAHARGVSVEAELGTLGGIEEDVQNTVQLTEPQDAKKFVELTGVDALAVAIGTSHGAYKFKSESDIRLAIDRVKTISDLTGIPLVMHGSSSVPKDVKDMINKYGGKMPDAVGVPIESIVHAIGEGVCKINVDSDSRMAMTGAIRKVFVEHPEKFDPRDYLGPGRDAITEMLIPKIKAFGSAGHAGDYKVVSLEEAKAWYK
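40 nM FBPA preincubated 10 min at RT with compound (up to 57.5 uM final), then substrate plus GAPDH/TPI/NAD/arsenate coupling and diaphorase/resazurin added. Fluorescence read after 20 min at RT, 525/598 nm.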
* hit, by the source's call; ? = inconclusive; · = not tested or not shown; [ ] = dose if it differs, or a comment. Sampled rows, rich in hits. Any-hit rate of the full collection: about 14%. Unless noted, calls follow the shape of the dose curve; as a rule, active = well fitted curve in the direction sought with a large enough effect; inconclusive = small, poorly fitted or top-dose-only effect, or another doubt; inactive = no such curve, though single readings can be large; an effect the other way counts as inactive or inconclusive. % is scaled to controls: 0 for no effect and ±100 for the full control effect.

SMILES	Sm TGR block	HCMV antiviral	Pf growth 96h	Pf growth 48h	Giardia FBPA inh
COc1ccc(NC(=S)N/N=C/c2cccn2Cc2ccccc2F)cc1	-19%	-38	-6%	?	0%
Cc1ccc(Cn2c(C)c(C(=O)NCc3cccs3)sc2=O)cc1	·	17	·	·	·
NC1=NC(c2ccc(Cl)cc2)N(c2ccc(S(N)(=O)=O)cc2)C(N)=N1 (stereo not drawn)	3%	-2	9.3µM*	?	1%
COc1cc(C2C(C#N)=C(N)N(c3ccc(F)cc3)C3=C2S(=O)(=O)CC3)ccc1O (stereo not drawn)	45µM*	-10	53%	-17%	?
Oc1ccc(C(=C(Cl)Cl)c2ccc(O)cc2)cc1	-6%	·	2.3µM*	2.9µM*	-1%
CN1CCN(S(=O)(=O)c2ccc(N(C)Cc3c(F)cccc3Cl)nc2)CC1	·	-21	·	·	·
Cc1ncc(CN2CCCC(C(=O)c3sccc3C)C2)s1 (stereo not drawn)	-6%	11	12µM*	-16%	-6%
COc1ccc(CN2CCN(Cc3ccc(Br)cc3)CC2)c(OC)c1OC	5%	-68*	39%	0%	?
COc1ccc(/C(N)=N/OC(=O)Cc2ccccc2[N+](=O)[O-])cc1	-2%	15	13µM*	7%	0%
NC(=O)c1ccc(N=Cc2c(O)n(Cc3ccco3)c(=O)[nH]c2=O)cc1	40µM*	0	22%	74%	-12%
COc1ccc(OC)c(-c2csc(N(Cc3ccco3)C(=O)c3cccs3)n2)c1	-22%	-8	?	9.3µM*	-6%
CCCN(CCC)C[C@@H]1CCCCN1CCNC(=O)N1c2ccccc2C(=O)Nc2cccnc21	·	·	·	·	9%
CN(C(=O)CSc1nc(O)cc(=O)n1-c1ccccc1F)c1ccccc1	2%	-16	-4%	?	·
C/C(CCN1CCCc2nc(C)c(C)cc21)=N\O[C@@H](C)c1cc(-c2c(C)cc(C)cc2C)no1	·	·	·	·	1%[12.9 µM]
Cc1n[nH]c(=O)c2c(NC(=O)CSc3nnnn3-c3ccccc3)oc(C)c12	-21%	-14	-2%	11%	·
Fc1cccc(CN2CCc3nc(Nc4ccc5c(c4)OCCO5)ncc3C2)c1F	3%	0	·	·	·
COCCNC(=O)c1ccc(Cn2c(SCC(N)=O)nc3ccccc3c2=O)cc1	-11%	2	·	·	·
Cc1ccc(CNC(=O)CN(C)S(=O)(=O)c2cccs2)cc1	7%	-19	?	17%	1%
O=C(NCc1ccccn1)c1cc(-c2ccccc2)nc2ccccc12	1%	54	6%	?	5%
CCOC(=O)c1c(-c2ccc(-c3ccccc3)cc2)csc1NC(=O)CCN1CCOCC1	8%	-25	4.7µM*	?	0%
Cc1cc(=O)[nH]c2nnc(SCc3cccc(F)c3)n12	10%	?	·	·	·
O=C(CCn1c(=O)[nH]c2ccsc2c1=O)N1CCN(c2cccc(Cl)c2)CC1	1%	7	13%	?	4%
COc1ccc(C(=O)NCCc2nnc3ccc(SCC(=O)N4CCCCC4)nn23)cc1	-14%	17	?	-5%	5%
CCCCCCn1c(=O)c(C(=O)Nc2ccncc2)c(O)c2ccccc21	-5%	·	?	2.9µM*	1%
COc1ccc(-c2cc(C(=O)Nc3cc(C)ccc3O)no2)cc1	15%	-29	3.3µM*	-17%	19%
SMILES	Sm TGR block	HCMV antiviral	Pf growth 96h	Pf growth 48h	Giardia FBPA inh
Cc1c(O)nc(SCC(=O)Nc2cccc(C(F)(F)F)c2)n(-c2ccccc2)c1=O	3%	-104*	?	-8%	·
O=C(Nc1ccccc1Br)C1CCCN1S(=O)(=O)c1cccc2nsnc12 (stereo not drawn)	-1%	-24	?	-2%	·
Cc1ccc(NC(=O)CSc2nc(O)cc(=O)n2C)cc1	28%	-8	-1%	-4%	4%
CCCc1c(O)nc(SC2CC(=O)N(c3ccc(C)c(Cl)c3)C2=O)[nH]c1=O (stereo not drawn)	·	17	·	·	·
COc1ccc(-c2csc(N(Cc3ccco3)C(=O)c3cccs3)n2)cc1	13µM*	1	6.6µM*	?	-4%
Cc1ccc(-n2c(=O)[nH]c3c(C(N)=O)nc(-c4ccc(C)o4)nc32)cc1	32µM*	-37	4%	-16%	-2%
[Li+]	·	·	·	·	-2%
Cc1cc(C)n(C(=O)/C(C#N)=N/Nc2cc(Cl)cc(Cl)c2)n1	-1%	·	?	12µM*	-1%
Cc1cc(OCC(=O)Nc2cc(C)nn2-c2ccccn2)c2c3c(c(=O)oc2c1)CCC3	0%	·	147%	6%	3%
Cc1ccc(Sc2c([N+](=O)[O-])ncn2C)cc1	?	207	-26%	?	0%
CCC(C)(C)n1nnnc1C(c1cc2ccc(OC)cc2[nH]c1=O)N1CCCCC1 (stereo not drawn)	3%	-4	-20%	·	7%
CCC(C)(C)n1nnnc1C(c1cc2cc(C)cc(C)c2[nH]c1=O)N1CCN(Cc2ccc3c(c2)OCO3)CC1 (stereo not drawn)	?	-60*	0.52µM*	·	-12%
CCCCn1c(N)c(N(CC(C)C)C(=O)COC(=O)Cc2c(C)nc3ccccc3c2C)c(=O)[nH]c1=O	-26%	-7	?	?	·
CCC(=O)Nc1nc2n(n1)C(c1ccc(OC)cc1)C=C(c1ccccc1)N2 (stereo not drawn)	4.5µM*	·	?	·	-23%
Cc1ccc(N(C(=O)c2snc(C(N)=O)c2N)C(C(=O)NCCC(C)C)c2ccco2)cc1 (stereo not drawn)	-8%	-63*	?	-25%	-8%
COc1ccc(C2CC(C(F)(F)F)n3nc(C(N)=O)c(Cl)c3N2)cc1OC (stereo not drawn)	-33%	-2	·	14%	3%
CCCCS(=O)(=O)N1CCc2nc(-c3ccc(OC)cc3C)c3c(c2C1)CO[C@@H](c1ccccc1)C3	·	·	·	·	2%[12.9 µM]
COc1ccc(S(=O)(=O)/N=C2\C=C(Nc3ccc(O)cc3)C(=O)c3ccccc32)cc1	-3%	-99*	18%	0.93µM*	?
O=C1C(c2ccc(F)cc2)N(CC2COc3ccccc3O2)C(=O)CN1C1CCCCC1 (stereo not drawn)	3%	16	?	2.3µM*	-3%
CCc1ccc(NC(=O)c2ccc3[nH]c(C)c(C)c3c2)cc1	-4%	0	·	·	·
CC[N+](C)(CC)CCC(c1ccccc1)C1CCCCC1 (stereo not drawn)	18µM*	-34	?	6.6µM*	-8%
Cc1ccc2[nH]c(=O)c(C(c3nnnn3CC3CCCO3)N3CCOCC3)cc2c1 (stereo not drawn)	-3%	23	47%	-1%	-1%
